Inhibition data for 33 molecules are collected here from PubChem BioAssay AID588778 (Southern Research Institute, 2011).

Screen size: about 10,000 compounds; fewer than 10 were called active. The rule behind the calls is not given here. A selection follows.

This assay in a line: Vibrio cholerae motility inhibitors, OD read-out (AID 588778). The following applies: stronger effect = higher value.
Setting [1] is: measured here: bacterial viability at 10 ug/mL.

As a reminder, the inhibition is the drop in the measured response relative to a control, in per cent. With `O=C(Cn1cnc2ccccc2c1=O)c1ccc(Br)cc1`, the inhibition (concentration not given here) is -17.8% (inactive) and the inhibition under setting [1] is -8.61%.

Turning to `Cc1cc(C)n2nc(Cc3ccccc3)c(-c3cccc4ccccc34)c2n1`, the inhibition is, setting by setting: (concentration not given here) 0.73% (inactive); under setting [1], 8.65%.

For the molecule `O=CN1Cc2ccccc2-c2ccccc2C1`, the inhibition is 6.8% (inactive) (concentration not given here) and 3.25% under setting [1].

On to `O=C(CNC(=S)NC(=O)c1ccc(F)cc1)c1ccccc1`, for which the inhibition is -64% (inactive) (concentration not given here) and -21.1% under setting [1].

For the molecule `O=C(c1ccccc1Oc1ccc(C(F)(F)F)cc1[N+](=O)[O-])N1CCOCC1`, the inhibition (concentration not given here) is -15.4% (inactive) and the inhibition under setting [1] was -2.04%.

Turning to `CN1CCN(C(=O)c2ccccc2NC(=O)Nc2ccccc2)CC1`, the inhibition runs as follows: (concentration not given here) 15.9% (inactive); under setting [1], 1.65%.

In the case of `COc1cccc(/C=C(\C#N)c2ccccc2)c1OC(C)C`, the inhibition was 22.8% (inactive) (concentration not given here) and -2.34% under setting [1].

With `COc1ccc(C2/C(=C(\O)c3ccc(C)cc3)C(=O)C(=O)N2c2ncc(S(=O)(=O)c3ccc([N+](=O)[O-])cc3)s2)cc1` (stereo unspecified), the inhibition (concentration not given here) is -0.505% (inactive) and the inhibition under setting [1] is -2.23%.

As for `Cc1cc(NC(=O)CC2C(=O)N(c3ccccc3)C(=S)N2CCc2ccc(F)cc2)no1` (stereo unspecified), the inhibition reads like this: (concentration not given here) 13.3% (inactive); under setting [1], 9.96%.

As to `Cc1ccc(NNC(=O)C(c2ccccc2)c2ccccc2)cc1`, the inhibition is 7.31% (inactive) (concentration not given here) and 10% under setting [1].

On to `Cc1ccc(CN2CC(C(=O)O)CC2=O)cc1` (stereo unspecified), for which the inhibition (concentration not given here) was 14.2% (inactive) and the inhibition under setting [1] is -5.3%.

With `Cc1ccccc1NC(=O)NNc1ccc(F)cc1`, the inhibition was 15.9% (inactive) (concentration not given here) and 1.32% under setting [1].

As to `CCOC(=O)c1sc(NC(=O)COc2ccc(Cl)cc2Cl)cc1C`, the inhibition (concentration not given here) is 19.1% (inactive) and the inhibition under setting [1] turned out to be 13.9%.

As to `CCOc1ccc2nc(SCC(=O)Nc3ccc4c(c3)OCO4)[nH]c2c1`, the inhibition is, setting by setting: (concentration not given here) 4.79% (inactive); under setting [1], 2.6%.

With `Cn1cc(C2CC(=O)N(c3c(Cl)cccc3Cl)C2=O)c2ccccc21` (stereo unspecified), the inhibition (concentration not given here) is -0.44% (inactive) and the inhibition under setting [1] is 3.05%.

As to `CC12CCC(C(=O)NCc3ccc4c(c3)OCO4)(c3nc4ccccc4nc31)C2(C)C` (stereo unspecified), the inhibition (concentration not given here) was 3.2% (inactive) and the inhibition under setting [1] turned out to be 0.26%.

With `O=[N+]([O-])c1cccc(N2CCOCC2)c1`, the inhibition is 17.3% (inactive) (concentration not given here) and 4.88% under setting [1].

Take `OC(COCc1ccc(Cl)cc1)CN1CCN(c2cccc(Cl)c2)CC1` (stereo unspecified): the inhibition reads like this: (concentration not given here) 37.3% (inactive); under setting [1], 11.7%.

With `COc1ccc(C(=O)CSc2nc(=O)cc(N)n2-c2ccc(C)cc2)cc1OC`, the inhibition is, setting by setting: (concentration not given here) -12% (inactive); under setting [1], -11.4%.

As to `O=C(CS(=O)(=O)Cc1ccccc1)N1CCN(Cc2ccc3c(c2)OCO3)CC1`, the inhibition was 12.5% (inactive) (concentration not given here) and 2.65% under setting [1].

As for `CN(CCc1ccccn1)S(=O)(=O)c1ccccc1`, the inhibition was 4.78% (inactive) (concentration not given here) and -3.86% under setting [1].

For the molecule `COc1ccc(C(=O)ON2C(=O)CCC2=O)cc1I`, the inhibition is 4.65% (inactive) (concentration not given here) and -0.225% under setting [1].

Turning to `Cc1cc(NC(=O)c2ccccc2Cl)c(OC(=O)c2ccccc2Cl)cc1C`, the inhibition is -5.73% (inactive) (concentration not given here) and -9.05% under setting [1].

As to `O=C(Oc1ccccn1)C1COc2ccccc2O1` (stereo unspecified), the inhibition is, setting by setting: (concentration not given here) -4.64% (inactive); under setting [1], -1.04%.

As for `Cn1nnc2cc(NC(=O)NCc3ccco3)ccc21`, the inhibition by setting is: (concentration not given here) 9.79% (inactive); under setting [1], 6.21%.

As to `COc1cc(N2C(=O)c3cccc4c([N+](=O)[O-])ccc(c34)C2=O)ccc1-n1nc(C)cc1C`, the inhibition was 3.2% (inactive) (concentration not given here) and -0.9% under setting [1].

In the case of `CC(=O)Nc1sc(/C(C#N)=C/c2ccc(N(C)C)cc2)nc1-c1ccc(C)cc1`, the inhibition is, setting by setting: (concentration not given here) 2.79% (inactive); under setting [1], -2.29%.

For the molecule `O=[N+]([O-])c1ccccc1OCCCNCc1ccco1`, the inhibition reads like this: (concentration not given here) 11% (inactive); under setting [1], 4.43%.

Consider `CC(C)(C)SCCNC(=S)Nc1ccccc1`, for which the inhibition was 32.6% (inactive) (concentration not given here) and 4.53% under setting [1].

On to `COC(=O)C1=C(C)N=C2SCCC(=O)N2C1/C=C/c1ccccc1` (stereo unspecified), for which the inhibition (concentration not given here) was -20.3% (inactive) and the inhibition under setting [1] was -9.41%.

Consider `CCSc1ncc(Cl)c(C(=O)Nc2c(C)n(C)n(-c3ccccc3)c2=O)n1`, for which the inhibition was -0.94% (inactive) (concentration not given here) and -0.4% under setting [1].

For the molecule `CC(=O)N(Cc1cc2ccc(C)cc2[nH]c1=O)c1ccc(C)cc1C`, the inhibition reads like this: (concentration not given here) -16.5% (inactive); under setting [1], -2.06%.

As to `O=C(O)CCCCN1Cc2ccccc2C1`, the inhibition was 2.35% (inactive) (concentration not given here) and 7.06% under setting [1].
